Screening results from PubChem.
DRD3 antagonist – antagonists of human D3 dopamine receptor; D3R cells, DiscoveRx beta-arrestin luminescence, antagonist mode; hits give low values; max response, negative = inhibition, %; 2.5% of 360,000 active; in the data active = max response below about -50%; inconclusive = no clear call, values can overlap the other calls; note: % is set by controls: 0 for no effect and ±100 for the full control effect
Target sequence (P35462 whole entry, looked up): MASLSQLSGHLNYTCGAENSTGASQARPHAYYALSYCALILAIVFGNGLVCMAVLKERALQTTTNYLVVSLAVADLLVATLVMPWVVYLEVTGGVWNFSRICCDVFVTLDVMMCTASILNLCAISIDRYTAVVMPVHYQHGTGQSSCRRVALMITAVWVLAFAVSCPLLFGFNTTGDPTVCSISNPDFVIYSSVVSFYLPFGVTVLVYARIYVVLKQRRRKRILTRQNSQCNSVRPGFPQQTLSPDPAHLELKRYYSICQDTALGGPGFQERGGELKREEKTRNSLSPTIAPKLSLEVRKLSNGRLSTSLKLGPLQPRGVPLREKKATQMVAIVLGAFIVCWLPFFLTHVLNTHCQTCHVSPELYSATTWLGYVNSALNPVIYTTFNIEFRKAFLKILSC
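Cells plated overnight at 1500 cells/well, then exposed to library compounds with dopamine controls for 90 minutes at 37 degrees C. DiscoveRx reagent added for 30–60 minutes at room temperature; luminescence read, quantitative HTS format.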
IL1B secr inh – inhibitors of inflammasome signaling (IL-1 beta secretion). THP-1 LPS/ATP IL-1B secretion, AlphaLISA, 16 h; hits give low values. activity change, % at 57.5 µM. 4.7% of 360,000 active. AID 743279; in the data active = activity change below about -50%; inconclusive = mostly about -30% to -49%; note: % is set by controls: 0 for no effect and ±100 for the full control effect
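THP-1 cells pretreated 1 hr with compounds (up to 57.5 uM final), then stimulated with LPS (250 ng/mL final) plus ATP (1.25 mM final); secreted IL-1B measured by AlphaLISA after 16 hr, decreased signal indicating inhibition.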
D3 ag – agonists of human D3 dopamine receptor; P35462; D3R DiscoveRx beta-arrestin cells, luminescence, 90 min; max activation, %; 0.58% of 410,000 active; in the data active = max activation above about 30%; note: 0% is about no effect
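Agonist mode: compounds and dopamine controls were applied to plated cells for 90 min at 37 degrees C after an overnight attachment at 1500 cells/well. Luminescent read-out followed 30 - 60 minutes at room temperature with DiscoveRx detection reagent.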
DT40 TDP1 no CPT – qHTS for Inhibitors of human tyrosyl-DNA phosphodiesterase 1 (TDP1): qHTS in cells in absence of CPT | DT40 Tdp1-/- hTDP1 cells, no CPT, ATP luminescence, 48 h | Potency, µM (titrated, usually from 46.2 µM), for inactives: at the top dose activity change, negative = growth inhibition, hits mostly inhibitors | 15% of 420,000 active; note: potency is the fitted concentration of half-maximal effect; % is set by controls: 0 for no effect and ±100 for the full control effect; nearly all actives have a fitted effect of over 55% in size
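Growth of hTDP1-complemented DT40 Tdp1-knockout cells is measured by ATP luminescence after at least 48 hr compound exposure at 37 °C, with DMSO substituting for the 20 nM CPT used in the parallel screen.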
TDP1 cell CPT – DT40-hTDP1 cell growth loss with CPT; chicken DT40 Tdp1-/-;hTDP1 cells + 20 nM CPT, ATP luminescence, 48 h; Potency, µM (doses to about 46.2 µM), without a hit: at the highest dose activity change, negative = growth inhibition, most hits filed as inhibitors; 12% of 420,000 active; note: potency is the fitted concentration of half-maximal effect; % is set by controls: 0 for no effect and ±100 for the full control effect; nearly all actives have a fitted effect of over 55% in size
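Chicken DT40 Tdp1-/- cells complemented with human TDP1, 400 cells/well, exposed to compounds plus 20 nM camptothecin for at least 48 h at 37 C; viability read as ATP content by CellTiter-Glo luminescence.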
ClpP mod – qHTS Assay for Activators of ClpP; ATP-dependent Clp protease proteolytic subunit (Bacillus subtilis (strain 168)), P80244; 1.9% of 340,000 active; AID 651965, 2013; purified B. subtilis ClpP, FRET peptide cleavage, 20 min; Potency, µM (top dose mostly 57.5 µM), for the others: top-dose activity change, negative = active; active = well fitted falling curve with a large enough effect; inconclusive = small, poorly fitted or top-dose-only effect; inactive = no such curve, though single readings can be large or run the other way; note: potency is the fitted concentration of half-maximal effect; the source files actives as falling curves though it sought activators and does not explain the sign; nearly all actives have a fitted effect of over 65% in size
Target sequence (P80244 whole entry, looked up): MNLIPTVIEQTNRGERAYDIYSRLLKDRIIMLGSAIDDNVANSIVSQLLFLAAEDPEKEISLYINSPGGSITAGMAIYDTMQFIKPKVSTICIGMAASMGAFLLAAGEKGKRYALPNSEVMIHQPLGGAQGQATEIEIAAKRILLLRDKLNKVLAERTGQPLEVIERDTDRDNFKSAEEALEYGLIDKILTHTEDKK
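Purified B. subtilis ClpP, 10 microg/mL final in Tris/HCl pH8 with KCl, BSA, glycerol and Tween-20, cleaved an Abz/nitrotyrosine-quenched decapeptide. Fluorescence (ex 320, em 430) was read at 0 and 20 min at room temperature. Delta was normalized to 5.8 microM ADEP and DMSO/no-enzyme controls.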
Active calls of the source: *; u = inconclusive; x = no result given; [ ] = dose if it differs, or a comment. Hits are enriched below; roughly 21% of the tested compounds scored in any of these assays. Unless noted, calls come from the whole dose curve; as a rule, active = well fitted inhibition curve with a large enough effect; inconclusive = small, poorly fitted or top-dose-only effect; inactive = flat fitted curve, though single readings scatter.

SMILES	DRD3 antagonist	IL1B secr inh	D3 ag	DT40 TDP1 no CPT	TDP1 cell CPT	ClpP mod
CC(C)(C)NC(=O)COC(=O)c1snc(C(=O)NC2CCCCC2)c1N	46	u	2	-13%	-14%	28µM*
COc1ccc(CNC(=O)C[C@H]2C(=O)N(CCc3ccccc3)C[C@@H]2Cc2ccccc2)cc1	-25	u	5	22µM*	16µM*	1%
O=C1CCCC(=O)C1C(=O)C1CCN(S(=O)(=O)c2ccccc2)CC1	15	55	9	-97%	u	x
ClC(Cl)(c1nnnn1-c1ccccc1)c1nnnn1-c1ccccc1	-72*	-120*	-8	2.6µM*	1.3µM*	0%
CN(CC(=O)Nc1ccccc1Cl)C(=O)c1cccc(S(=O)(=O)N2CCN(Cc3ccccc3)CC2)c1	0	-15	3	9.2µM*	12µM*	-3%
COc1cccc(Oc2ccc(S(=O)(=O)N3CCCC3)cc2[N+](=O)[O-])c1	-19	u	-7	-27%	u	0%
COc1ccc(-c2cc(=O)oc3cc(OCC(=O)Nc4ccc(CCO)cc4)ccc23)cc1	7	64	5	0.52µM*	3.7µM*	-1%
CCOc1ccccc1OCCN1CCC(Cc2ccccc2)CC1	-99*	-4	-38	u	-19%	-1%
Cc1cc(C)c2c(CC(=O)N(Cc3ccccc3)C3CCS(=O)(=O)C3)coc2c1 (configuration not stated)	x	x	-11	u	u	0%
COC(=O)c1cccc(NC(=O)Nc2ccc(Cl)c(Cl)c2)c1	16	-85*	-2	u	18µM*	-1%
COc1ccc(-c2cc(-c3ccc(O)cc3)nc(N)c2C#N)cc1	6	-12	1	23µM*	u	4%
CC(C)(C)c1ccccc1OCC(O)CN1CCN(c2ccccn2)CC1 (configuration not stated)	u	-9	1	u	16µM*	0%
CCCc1cnc(Nc2nc(C(N)Cc3ccc(C(F)(F)F)cc3)cs2)nc1 (configuration not stated)	54	u	3	21µM*	u	0%
C/C(Cl)=C/Cn1c(=O)c2c(nc(Br)n2Cc2ccccc2)n(C)c1=O	11	-10	3	21µM*	u	1%
CCCCCC(=O)N1C[C@H](O)[C@@H](n2cc(C3CC3)nn2)C[C@@H]1c1ccc(Cl)cc1	-15	-7	3	-14%	6%	0%
O=C(CN1CCCC1c1cccs1)Nc1cccc(S(=O)(=O)N2CCCC2)c1 (configuration not stated)	1	11	-4	u	15µM*	-1%
Clc1ccc(C2NCCc3sccc32)cc1 (configuration not stated)	-24	-23	-13	u	-18%	x
CCOC(=O)[C@@H]1[C@H]2COc3cc(OC)ccc3[C@H]2N2C(=O)N(c3ccc(C)cc3)C(=O)[C@]12C	4	-7	-5	-52%	-33%	-2%
Cc1nn2c(N3CCOCC3)cc(C(C)C)nc2c1-c1ccccc1	15	-13	0	-18%	u	-3%
CC1CC(c2ccccc2)n2nc(NC(=O)c3ccco3)nc2N1 (configuration not stated)	-5	-11	-2	-4%	2%	-1%
O=C(CNC(=O)[C@@H]1Cc2ccccc2CN1)NCc1ccco1	-13	-6	-2	10%	-4%	-2%
Cc1ccsc1C(=O)N1CCN(c2ncc(C(F)(F)F)cc2Cl)CC1	-1	-20	2	15µM*	12µM*	-9%
COc1ccc(Cl)cc1NC(=O)Nc1ccccc1SC	-10	42	-10	u	u	1%
COCCCNC(=O)CC1C[C@H](C(=O)N(C(C)C)C(C)C)[C@@]2(C)c3[nH]c4ccc(OC)cc4c3CCN2C1=O (some centres not stated)	-23	0	-10	u	-16%	-4%
O=c1c(Cc2c(F)cccc2Cl)c(O)ccn1CCCn1ccnc1	0	13	1	2%	-20%	-1%
SMILES	DRD3 antagonist	IL1B secr inh	D3 ag	DT40 TDP1 no CPT	TDP1 cell CPT	ClpP mod
CCCCCCCCCCCCCCCC(=O)Nc1ccn(C2OC(CO)C(O)C2O)c(=O)n1 (configuration not stated)	21	30	17	0.73µM*	0.65µM*	-2%
NC(=O)c1ccc(NCC2COc3ccccc3O2)c([N+](=O)[O-])c1 (configuration not stated)	11	-10	-3	u	-25%	x
COc1ccc(-c2ccc(CN3C(C(C)C)C(=O)N(Cc4cn(Cc5ccco5)nn4)CCS3(=O)=O)cc2)cn1 (configuration not stated)	29	-25	1	21µM*	18µM*	-2%
Cc1nc2cc(-c3ccc(Cl)cc3)nn2c(C)c1CCC(=O)NCc1ccco1	-2	16	1	u	u	-17%
COc1ccc(-c2nc3c4ccccc4ccn3c2Cc2cccc(F)c2)cc1OC	0	-24	-9	u	u	4%
CCOc1ccccc1N=Nc1c(C)[nH]n(C(N)=S)c1=O	27	12	20	15µM*	u	x
O=C(CCC1CCCCC1=O)c1ccccc1 (configuration not stated)	-4	-5	1	-1%	-3%	-2%
CCOC(=O)c1[nH]c2c(c1Cc1ccccc1)C(=O)CC(c1ccc(C(C)(C)C)cc1)C2 (configuration not stated)	x	x	-5	u	u	-3%
Cc1ccc(C)c(S(=O)(=O)Nc2ccccc2C(=O)Nc2cc(C)on2)c1	-10	34	3	u	16µM*	16µM*
COC(=O)c1cc2sc(C)cc2n1CC(=O)Nc1ccc(C)cc1Cl	x	x	-3	u	u	-1%
COc1ccc(NC(=O)CSc2ncccc2C(=O)OC(C)C)cc1OC	41	-6	14	12µM*	12µM*	-2%
Cc1ncc2c(c1CNS(=O)(=O)N(C)C)CCN(C(=O)/C=C/c1ccccc1Cl)C2	x	x	x	u	6%[9.04 µM]	x
CSc1nc(N)nc(SCC(=O)C23CC4CC(CC(C4)C2)C3)c1C#N	55	-21	17	18µM*	u	-4%
O=C(NCc1ccc2c(c1)CCN2C(=O)c1ccc(F)cc1)c1cc2ccccc2[nH]1	x	x	-6	u	16µM*	2%
CCCc1cc(=O)oc2cc(OCC(=O)NCCN3CCOCC3)c(Cl)cc12	13	15	-5	16µM*	23µM*	3%
Clc1ccc(-c2csc(=Nc3cccnc3)n2CCCn2ccnc2)cc1Cl	-4	-88*	-2	15µM*	23µM*	-1%
Cc1ccccc1-c1cc(NCc2ccccc2)ncn1	x	x	x	21µM*	15µM*	x
